Experimental data published in PMC7862700, “An all-to-all approach to the identification of sequence-specific readers for epigenetic DNA modifications on cytosine”.

How the values were obtained:
Experiment in all cases: DAPPL (digital affinity profiling via proximity ligation, sequencing); 10 mM Tris-HCl pH 7.5, 50 mM NaCl, 1 mM DTT, 4% glycerol, room temperature, 30 min; GST-TFs on glutathione beads, 16-mer random dsDNA library, 0.1% formaldehyde crosslink after washing; high values mean tight binding
Details in all cases: protein: recombinant; tags: N-terminal GST; dsDNA, one strand shown
[1] = target: T1, ELK1 (Homo sapiens, UniProt P19419 1-428)
T1 sequence: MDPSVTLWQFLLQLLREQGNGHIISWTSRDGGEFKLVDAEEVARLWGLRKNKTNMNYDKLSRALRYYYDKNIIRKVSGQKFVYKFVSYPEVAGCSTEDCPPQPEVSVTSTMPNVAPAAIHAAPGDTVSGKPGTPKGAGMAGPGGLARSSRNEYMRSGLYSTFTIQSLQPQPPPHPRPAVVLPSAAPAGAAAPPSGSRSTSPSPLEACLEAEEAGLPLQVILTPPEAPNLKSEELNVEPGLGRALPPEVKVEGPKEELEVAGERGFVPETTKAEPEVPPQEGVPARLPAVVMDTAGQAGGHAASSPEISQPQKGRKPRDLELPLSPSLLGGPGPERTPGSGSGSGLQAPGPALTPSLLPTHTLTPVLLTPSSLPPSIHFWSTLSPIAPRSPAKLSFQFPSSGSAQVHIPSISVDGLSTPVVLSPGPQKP
Summary of the method: (§1)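 Pools were built from human transcription factors expressed in yeast as GST fusions, captured on glutathione beads and DNA-barcoded, along with a tag-only sample. Incubation with 200 nmole of a 16-mer random double-stranded DNA library lasted 30 min at room temperature in Tris/NaCl/DTT/glycerol buffer, and was followed by washing, 0.1% formaldehyde crosslinking, proximity ligation, PCR amplification and Illumina NextSeq500 sequencing. Binding signal is the quotient of each hexamer's read frequency for a factor and its frequency for the tag-only sample.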

[2] = target: T2, GABPA (Homo sapiens, UniProt Q06546 1-454)
T2 sequence: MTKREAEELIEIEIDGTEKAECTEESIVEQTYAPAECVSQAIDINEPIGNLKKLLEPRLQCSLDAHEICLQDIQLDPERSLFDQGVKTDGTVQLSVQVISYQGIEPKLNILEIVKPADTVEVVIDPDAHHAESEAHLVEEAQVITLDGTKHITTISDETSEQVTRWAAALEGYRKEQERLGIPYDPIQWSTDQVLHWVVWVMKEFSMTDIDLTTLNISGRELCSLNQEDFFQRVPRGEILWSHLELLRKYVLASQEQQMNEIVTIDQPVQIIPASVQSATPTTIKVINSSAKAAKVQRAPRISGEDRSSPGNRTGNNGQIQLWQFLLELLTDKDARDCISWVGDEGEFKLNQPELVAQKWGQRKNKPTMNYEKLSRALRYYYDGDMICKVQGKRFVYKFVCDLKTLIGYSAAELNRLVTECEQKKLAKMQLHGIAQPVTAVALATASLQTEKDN
Summary of the method: as §1

[3] = target: T3, ERG (Homo sapiens, UniProt P11308 1-479)
T3 sequence: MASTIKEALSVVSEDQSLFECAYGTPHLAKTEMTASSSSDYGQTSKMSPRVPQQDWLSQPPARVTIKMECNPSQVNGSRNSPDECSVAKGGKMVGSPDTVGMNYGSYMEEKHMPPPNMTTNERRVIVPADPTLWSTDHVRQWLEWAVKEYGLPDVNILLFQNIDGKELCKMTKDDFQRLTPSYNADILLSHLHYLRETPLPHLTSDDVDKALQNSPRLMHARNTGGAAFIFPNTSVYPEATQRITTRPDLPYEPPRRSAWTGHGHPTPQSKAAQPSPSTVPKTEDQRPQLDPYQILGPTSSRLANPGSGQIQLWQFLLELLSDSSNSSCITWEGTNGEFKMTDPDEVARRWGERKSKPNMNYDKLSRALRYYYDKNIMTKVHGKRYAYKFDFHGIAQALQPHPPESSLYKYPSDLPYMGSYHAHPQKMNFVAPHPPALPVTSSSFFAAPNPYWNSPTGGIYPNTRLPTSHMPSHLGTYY
Summary of the method: as §1

[4] = target: T4, FEV (Homo sapiens, UniProt Q99581 1-238)
T4 sequence: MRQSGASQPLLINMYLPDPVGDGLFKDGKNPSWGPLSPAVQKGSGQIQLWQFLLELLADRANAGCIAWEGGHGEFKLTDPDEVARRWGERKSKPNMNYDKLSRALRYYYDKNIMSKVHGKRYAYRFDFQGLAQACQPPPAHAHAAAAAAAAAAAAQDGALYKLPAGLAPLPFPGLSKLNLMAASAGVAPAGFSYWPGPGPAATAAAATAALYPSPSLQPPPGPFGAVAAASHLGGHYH
Summary of the method: as §1

[5] = target: ETV5 (Homo sapiens, UniProt P41161 1-510)
Summary of the method: as §1

[6] = target: ELF4 (Homo sapiens, UniProt Q99607 1-663)
Summary of the method: as §1

[7] = target: T5, ELF3 (Homo sapiens, UniProt P78545 1-371)
T5 sequence: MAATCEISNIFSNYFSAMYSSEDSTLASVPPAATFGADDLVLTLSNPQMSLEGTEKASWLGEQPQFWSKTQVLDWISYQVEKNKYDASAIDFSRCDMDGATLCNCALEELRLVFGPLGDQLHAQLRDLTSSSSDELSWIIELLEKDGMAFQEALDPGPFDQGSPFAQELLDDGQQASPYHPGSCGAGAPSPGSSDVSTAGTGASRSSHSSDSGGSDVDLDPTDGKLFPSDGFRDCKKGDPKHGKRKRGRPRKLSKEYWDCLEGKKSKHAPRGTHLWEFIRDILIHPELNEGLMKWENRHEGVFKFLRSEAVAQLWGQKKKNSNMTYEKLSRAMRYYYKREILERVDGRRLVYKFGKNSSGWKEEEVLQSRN
Summary of the method: as §1

[8] = target: ETV1 (Homo sapiens, UniProt P50549 1-477)
Summary of the method: as §1

[9] = target: T6, ETV3L (Homo sapiens, UniProt Q6ZN32 1-361)
T6 sequence: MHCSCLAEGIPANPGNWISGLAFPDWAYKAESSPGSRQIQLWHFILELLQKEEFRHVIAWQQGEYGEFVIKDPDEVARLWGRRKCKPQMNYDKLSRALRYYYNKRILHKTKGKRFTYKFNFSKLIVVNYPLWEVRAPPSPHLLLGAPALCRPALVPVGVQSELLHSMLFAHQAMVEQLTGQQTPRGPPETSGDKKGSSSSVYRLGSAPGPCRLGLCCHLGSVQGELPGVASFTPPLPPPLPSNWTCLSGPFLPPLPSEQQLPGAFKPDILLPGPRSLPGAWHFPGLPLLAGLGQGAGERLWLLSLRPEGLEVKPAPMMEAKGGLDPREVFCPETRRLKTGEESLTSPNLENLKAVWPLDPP
Summary of the method: as §1

[10] = target: T7, ETS2 (Homo sapiens, UniProt P15036 1-469)
T7 sequence: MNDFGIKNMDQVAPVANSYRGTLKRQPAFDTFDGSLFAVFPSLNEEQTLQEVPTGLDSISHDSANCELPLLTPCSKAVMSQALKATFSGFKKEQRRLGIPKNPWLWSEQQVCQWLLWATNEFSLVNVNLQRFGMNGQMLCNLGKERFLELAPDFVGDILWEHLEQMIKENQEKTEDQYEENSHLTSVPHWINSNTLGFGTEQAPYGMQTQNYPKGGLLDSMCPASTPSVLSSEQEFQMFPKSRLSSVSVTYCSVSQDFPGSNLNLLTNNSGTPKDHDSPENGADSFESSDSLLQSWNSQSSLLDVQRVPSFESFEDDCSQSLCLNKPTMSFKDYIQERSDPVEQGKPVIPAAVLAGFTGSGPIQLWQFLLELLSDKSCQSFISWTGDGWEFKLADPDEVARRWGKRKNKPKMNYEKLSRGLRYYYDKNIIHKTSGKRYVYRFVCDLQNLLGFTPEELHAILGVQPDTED
Summary of the method: as §1

[11] = target: T8, SPDEF (Homo sapiens, UniProt O95238 1-335)
T8 sequence: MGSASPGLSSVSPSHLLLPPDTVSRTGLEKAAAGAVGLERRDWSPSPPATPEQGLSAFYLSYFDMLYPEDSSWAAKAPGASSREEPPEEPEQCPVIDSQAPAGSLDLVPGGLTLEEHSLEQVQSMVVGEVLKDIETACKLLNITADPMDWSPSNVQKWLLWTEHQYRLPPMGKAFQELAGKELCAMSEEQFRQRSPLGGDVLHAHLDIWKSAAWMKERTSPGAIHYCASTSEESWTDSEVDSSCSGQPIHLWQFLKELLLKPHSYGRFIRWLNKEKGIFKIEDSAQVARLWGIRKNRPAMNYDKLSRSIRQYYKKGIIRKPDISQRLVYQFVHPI
Summary of the method: as §1

[12] = target: T9, ETV7 (Homo sapiens, UniProt Q9Y603 1-341)
T9 sequence: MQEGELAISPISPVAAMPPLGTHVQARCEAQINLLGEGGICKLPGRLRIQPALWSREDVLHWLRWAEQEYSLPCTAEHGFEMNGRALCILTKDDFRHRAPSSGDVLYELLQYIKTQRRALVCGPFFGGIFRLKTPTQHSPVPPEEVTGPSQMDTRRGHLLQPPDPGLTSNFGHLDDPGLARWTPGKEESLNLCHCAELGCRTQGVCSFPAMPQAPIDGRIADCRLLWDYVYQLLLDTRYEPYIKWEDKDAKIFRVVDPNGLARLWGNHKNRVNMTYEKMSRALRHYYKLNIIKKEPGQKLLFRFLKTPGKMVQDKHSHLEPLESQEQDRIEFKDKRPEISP
Summary of the method: as §1

[13] = target: ELF1 (Homo sapiens, UniProt P32519 1-619)
Summary of the method: as §1

[14] = target: T10, ELK4 (Homo sapiens, UniProt P28324-2 1-405)
T10 sequence: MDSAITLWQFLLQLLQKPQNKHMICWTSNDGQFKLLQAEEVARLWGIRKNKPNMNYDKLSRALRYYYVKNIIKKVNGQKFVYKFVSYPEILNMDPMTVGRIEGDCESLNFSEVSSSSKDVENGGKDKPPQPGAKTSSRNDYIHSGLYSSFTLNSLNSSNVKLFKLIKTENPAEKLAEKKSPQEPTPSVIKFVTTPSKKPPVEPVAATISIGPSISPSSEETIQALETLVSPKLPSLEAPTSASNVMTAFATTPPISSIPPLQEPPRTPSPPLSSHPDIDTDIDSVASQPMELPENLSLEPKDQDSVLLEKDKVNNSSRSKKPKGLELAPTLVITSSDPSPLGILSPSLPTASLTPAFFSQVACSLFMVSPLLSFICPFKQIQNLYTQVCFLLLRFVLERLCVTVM
Summary of the method: as §1

[15] = target: T11, ERF (Homo sapiens, UniProt P50548 1-548)
T11 sequence: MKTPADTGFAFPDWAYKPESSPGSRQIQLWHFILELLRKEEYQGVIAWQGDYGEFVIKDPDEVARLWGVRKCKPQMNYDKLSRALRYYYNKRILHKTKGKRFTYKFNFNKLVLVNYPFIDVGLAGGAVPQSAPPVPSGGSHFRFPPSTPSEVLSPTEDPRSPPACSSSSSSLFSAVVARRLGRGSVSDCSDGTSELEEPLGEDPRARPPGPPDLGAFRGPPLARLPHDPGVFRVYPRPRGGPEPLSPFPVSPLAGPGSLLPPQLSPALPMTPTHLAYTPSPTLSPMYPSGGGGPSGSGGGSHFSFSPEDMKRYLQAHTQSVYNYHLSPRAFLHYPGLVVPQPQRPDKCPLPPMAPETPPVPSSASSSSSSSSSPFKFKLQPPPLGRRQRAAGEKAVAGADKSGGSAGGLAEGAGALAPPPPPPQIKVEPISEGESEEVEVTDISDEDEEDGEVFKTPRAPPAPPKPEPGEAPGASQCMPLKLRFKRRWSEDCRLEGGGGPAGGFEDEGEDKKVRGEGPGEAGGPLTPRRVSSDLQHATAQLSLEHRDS
Summary of the method: as §1

[16] = target: T12, ETV3 (Homo sapiens, UniProt P41162-2 1-143)
T12 sequence: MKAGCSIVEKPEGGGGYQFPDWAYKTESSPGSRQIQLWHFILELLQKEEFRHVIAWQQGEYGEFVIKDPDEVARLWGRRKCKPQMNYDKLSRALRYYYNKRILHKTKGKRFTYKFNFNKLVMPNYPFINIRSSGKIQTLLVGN
Summary of the method: as §1

[17] = target: ETV6 (Homo sapiens, UniProt P41212 1-452)
Summary of the method: as §1

Chain of ETV5 (P41161 whole entry): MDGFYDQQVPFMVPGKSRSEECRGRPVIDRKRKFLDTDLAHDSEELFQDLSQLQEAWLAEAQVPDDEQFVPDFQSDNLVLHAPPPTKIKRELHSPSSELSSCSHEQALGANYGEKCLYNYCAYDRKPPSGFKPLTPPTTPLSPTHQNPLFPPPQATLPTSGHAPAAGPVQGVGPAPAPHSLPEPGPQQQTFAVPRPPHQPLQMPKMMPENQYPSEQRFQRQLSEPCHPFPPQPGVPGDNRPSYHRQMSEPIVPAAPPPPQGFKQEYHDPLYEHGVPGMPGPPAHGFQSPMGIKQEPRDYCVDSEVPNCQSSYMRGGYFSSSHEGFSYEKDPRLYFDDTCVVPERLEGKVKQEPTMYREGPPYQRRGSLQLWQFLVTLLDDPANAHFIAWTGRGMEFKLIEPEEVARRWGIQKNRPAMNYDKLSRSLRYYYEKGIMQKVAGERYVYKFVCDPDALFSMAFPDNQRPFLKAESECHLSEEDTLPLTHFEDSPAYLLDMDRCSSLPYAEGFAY
Chain of ELF4 (Q99607 whole entry): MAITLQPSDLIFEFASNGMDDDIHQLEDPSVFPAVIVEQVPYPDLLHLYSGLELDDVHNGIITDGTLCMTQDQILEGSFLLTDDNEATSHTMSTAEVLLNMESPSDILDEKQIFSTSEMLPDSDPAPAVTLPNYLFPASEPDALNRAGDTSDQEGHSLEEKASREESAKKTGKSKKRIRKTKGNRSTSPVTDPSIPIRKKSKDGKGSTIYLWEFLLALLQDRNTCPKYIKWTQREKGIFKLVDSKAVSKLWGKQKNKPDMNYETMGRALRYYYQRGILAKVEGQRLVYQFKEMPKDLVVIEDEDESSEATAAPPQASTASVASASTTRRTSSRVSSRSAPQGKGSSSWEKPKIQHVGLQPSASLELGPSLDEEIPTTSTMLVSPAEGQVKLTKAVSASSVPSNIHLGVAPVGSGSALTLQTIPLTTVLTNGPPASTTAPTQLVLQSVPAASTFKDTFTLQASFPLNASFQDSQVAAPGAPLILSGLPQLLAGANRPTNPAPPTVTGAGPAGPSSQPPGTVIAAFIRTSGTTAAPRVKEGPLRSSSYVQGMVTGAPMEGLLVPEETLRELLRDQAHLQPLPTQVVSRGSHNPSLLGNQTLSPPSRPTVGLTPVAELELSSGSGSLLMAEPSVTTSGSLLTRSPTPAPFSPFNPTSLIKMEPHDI
Chain of ETV1 (P50549 whole entry): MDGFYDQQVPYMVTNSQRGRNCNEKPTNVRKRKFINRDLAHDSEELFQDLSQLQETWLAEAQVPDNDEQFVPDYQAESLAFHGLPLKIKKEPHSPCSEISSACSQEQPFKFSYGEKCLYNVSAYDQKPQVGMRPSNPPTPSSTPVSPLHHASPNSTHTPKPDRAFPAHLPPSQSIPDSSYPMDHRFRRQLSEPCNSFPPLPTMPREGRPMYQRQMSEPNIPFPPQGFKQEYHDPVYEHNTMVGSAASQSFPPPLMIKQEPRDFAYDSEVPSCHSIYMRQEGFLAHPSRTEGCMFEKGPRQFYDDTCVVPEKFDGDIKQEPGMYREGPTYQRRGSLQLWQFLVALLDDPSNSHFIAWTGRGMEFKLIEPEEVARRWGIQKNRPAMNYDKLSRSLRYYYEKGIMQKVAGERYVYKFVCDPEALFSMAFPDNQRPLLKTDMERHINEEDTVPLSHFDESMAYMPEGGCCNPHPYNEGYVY
Chain of ELF1 (P32519 whole entry): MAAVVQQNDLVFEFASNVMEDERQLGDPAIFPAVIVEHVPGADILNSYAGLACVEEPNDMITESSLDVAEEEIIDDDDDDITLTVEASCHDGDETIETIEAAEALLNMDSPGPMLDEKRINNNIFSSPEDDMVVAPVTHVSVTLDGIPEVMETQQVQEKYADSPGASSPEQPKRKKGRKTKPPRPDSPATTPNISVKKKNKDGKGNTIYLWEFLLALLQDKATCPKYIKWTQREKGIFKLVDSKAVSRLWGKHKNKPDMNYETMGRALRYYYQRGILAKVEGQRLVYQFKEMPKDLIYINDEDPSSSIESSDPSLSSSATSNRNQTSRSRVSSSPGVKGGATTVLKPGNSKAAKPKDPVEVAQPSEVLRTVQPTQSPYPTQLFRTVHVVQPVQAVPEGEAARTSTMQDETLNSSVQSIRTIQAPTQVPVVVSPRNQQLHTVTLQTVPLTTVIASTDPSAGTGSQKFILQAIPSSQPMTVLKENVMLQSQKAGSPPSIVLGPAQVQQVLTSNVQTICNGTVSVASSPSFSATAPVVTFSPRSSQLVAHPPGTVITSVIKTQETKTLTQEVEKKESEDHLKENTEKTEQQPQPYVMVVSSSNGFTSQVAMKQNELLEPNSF
Chain of ETV6 (P41212 whole entry): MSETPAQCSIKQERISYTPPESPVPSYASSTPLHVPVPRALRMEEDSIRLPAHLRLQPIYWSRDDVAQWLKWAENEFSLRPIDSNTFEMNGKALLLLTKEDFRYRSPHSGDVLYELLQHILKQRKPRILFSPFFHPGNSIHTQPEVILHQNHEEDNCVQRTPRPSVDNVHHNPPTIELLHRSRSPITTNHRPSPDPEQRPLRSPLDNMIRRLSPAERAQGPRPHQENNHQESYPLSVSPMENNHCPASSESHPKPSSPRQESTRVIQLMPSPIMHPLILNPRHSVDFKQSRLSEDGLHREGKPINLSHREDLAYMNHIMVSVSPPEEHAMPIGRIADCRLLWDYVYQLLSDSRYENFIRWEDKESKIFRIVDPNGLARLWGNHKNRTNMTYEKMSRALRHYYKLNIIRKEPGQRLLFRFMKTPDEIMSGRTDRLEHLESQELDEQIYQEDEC

Question: Which results are given for CAGCAT?
Answer: binding signal [1]: 1 fold enrichment (6-mer frequency, TF over GST control); binding signal [2]: 1.03 fold enrichment (6-mer frequency, TF over GST control); binding signal [3]: 1.03 fold enrichment (6-mer frequency, TF over GST control); binding signal [4]: 1.04 fold enrichment (6-mer frequency, TF over GST control); binding signal [5]: 1.04 fold enrichment (6-mer frequency, TF over GST control); binding signal [6]: 1.05 fold enrichment (6-mer frequency, TF over GST control); binding signal [7]: 1.07 fold enrichment (6-mer frequency, TF over GST control); binding signal [8]: 1.06 fold enrichment (6-mer frequency, TF over GST control); binding signal [9]: 1.03 fold enrichment (6-mer frequency, TF over GST control); binding signal [10]: 1.03 fold enrichment (6-mer frequency, TF over GST control); binding signal [11]: 1.05 fold enrichment (6-mer frequency, TF over GST control); binding signal [12]: 1.01 fold enrichment (6-mer frequency, TF over GST control)

Question: For CGTTGT, which binding signal [1] is on record?
Answer: 1.09 fold enrichment (6-mer frequency, TF over GST control)

Question: And the binding signal [2]?
Answer: 1 fold enrichment (6-mer frequency, TF over GST control)

Question: And the binding signal [3]?
Answer: 1.02 fold enrichment (6-mer frequency, TF over GST control)

Question: What about the binding signal [13] of the same sequence?
Answer: 1.04 fold enrichment (6-mer frequency, TF over GST control)

Question: What about the binding signal [5] of the same sequence?
Answer: 1.01 fold enrichment (6-mer frequency, TF over GST control)

Question: What about the binding signal [14] of the same sequence?
Answer: 1.14 fold enrichment (6-mer frequency, TF over GST control)

Question: And the binding signal [15]?
Answer: 1.03 fold enrichment (6-mer frequency, TF over GST control)

Question: What about the binding signal [9] of the same sequence?
Answer: 1.18 fold enrichment (6-mer frequency, TF over GST control)

Question: And the binding signal [11]?
Answer: 1.05 fold enrichment (6-mer frequency, TF over GST control)

Question: What about the binding signal [12] of the same sequence?
Answer: 1.1 fold enrichment (6-mer frequency, TF over GST control)

Question: And the binding signal [16]?
Answer: 1.07 fold enrichment (6-mer frequency, TF over GST control)

Question: What about the binding signal [17] of the same sequence?
Answer: 1 fold enrichment (6-mer frequency, TF over GST control)
